Compounds without any hit were thinned out: in the full panel of roughly 83,000, 20% have a hit.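 Assay: single dose, 48 h. Readout: percent growth (0 = no net growth; negative = cell death). Active: <10.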 A number with no mark means an inactive call. The source made the active and inactive calls.

Common to all, as to test: NCI-60 one-dose screen, 48 h (100 = growth as untreated, 0 = no growth, -100 = all killed)
One assay concerns HCT-15 colon. To be noted: 10 µM unless noted.
For another assay, the system named is HT29 colon. To be noted: 10 µM unless noted.
A further assay relates to SNB-75 CNS. Particulars: 10 µM unless noted.
The subject of a further assay is SNB-19 CNS. To be noted: 10 µM unless noted.
For a further assay, the system named is U251 CNS. To be noted: 10 µM unless noted.
The next assay deals with SK-MEL-5 melanoma. To be noted: 10 µM unless noted.
For a further assay, the system named is UACC-62 melanoma. Particulars: 10 µM unless noted.
In another assay the test system is LOX IMVI melanoma. To be noted: 10 µM unless noted.
A further assay concerns SK-MEL-28 melanoma. To be noted: 10 µM unless noted.
A further assay deals with EKVX NSCLC. To be noted: 10 µM.
The subject of a further assay is SN12C renal. To be noted: 10 µM unless noted.
In a further assay the test system is UO-31 renal. Particulars: 10 µM unless noted.
For the next assay, the system named is TK-10 renal. To be noted: 10 µM unless noted.
A further assay has as its system ACHN renal. Particulars: 10 µM unless noted.
For another assay, the system named is CAKI-1 renal. Particulars: 10 µM unless noted.
A further assay concerns A498 renal. To be noted: 10 µM unless noted.
For another assay, the system named is MOLT-4 leukemia. To be noted: 10 µM unless noted.
The subject of a further assay is PC-3 prostate. Particulars: 10 µM unless noted.
A further assay deals with SK-MEL-2 melanoma. Particulars: 10 µM unless noted.
The next assay concerns CCRF-CEM leukemia. Particulars: 10 µM.

Consider `COc1cc(-c2nn(-c3ccc(NC(=O)c4cc(Cl)cc(Cl)c4)cc3)cc2-c2ccncc2)ccc1Cl`, for which the growth with HCT-15 colon was 22.6%; in the assay with HT29 colon it was 16.9%; in the assay with SNB-75 CNS, 54%; in the assay on SNB-19 CNS, 87.7%; with U251 CNS, 55.7%; with SK-MEL-5 melanoma it was 79.4%. For the same compound, the growth in the assay with UACC-62 melanoma was 70.4%; with LOX IMVI melanoma, 71.6%; in the assay on SK-MEL-28 melanoma, 85.5%; in the assay on EKVX NSCLC it was 80.1%; with SN12C renal it was 91.9%; in the assay on UO-31 renal, 65.7%. The growth was 69.4% in the assay with TK-10 renal; 94.9% in the assay on ACHN renal; 38.8% with CAKI-1 renal; 78.9% in the assay on A498 renal; 27.6% with MOLT-4 leukemia.
As for `Cc1ccc(C(C)C)c(OCc2ccc(C(=O)N/N=C/c3cccc(O)c3O)cc2)c1`, the growth with HCT-15 colon is 13.4%; in the assay on HT29 colon it was 39.6%; in the assay with SNB-75 CNS it was 44.7%; with SNB-19 CNS, 45.6%; in the assay with PC-3 prostate it was 39.4%; in the assay with SK-MEL-5 melanoma, 38.6%. Also, the growth was 30.8% with UACC-62 melanoma; -12.3% (active) with LOX IMVI melanoma; 42.8% with SK-MEL-28 melanoma; 71.5% with SK-MEL-2 melanoma; 49.1% in the assay on EKVX NSCLC; 35% in the assay with SN12C renal. Further, the growth is 16.1% in the assay with UO-31 renal; 74% with TK-10 renal; 12.8% with ACHN renal; 31.6% in the assay with CAKI-1 renal; 90.2% in the assay on A498 renal; 6.92% (active) in the assay with CCRF-CEM leukemia. For the same compound, the growth in the assay with MOLT-4 leukemia was 7.88% (active).
Turning to `O=C(Nc1ccc(-n2cc(-c3ccncc3)c(-c3ccc(Cl)c(O)c3)n2)cc1)Nc1ccc(Cl)c(C(F)(F)F)c1`, the growth was 2.66% (active) in the assay on HCT-15 colon; -92.4% (active) in the assay on HT29 colon; -11.6% (active) with SNB-75 CNS; 27.4% with SNB-19 CNS; -31.4% (active) in the assay with U251 CNS; -89.4% (active) in the assay with SK-MEL-5 melanoma. For the same compound, the growth in the assay with UACC-62 melanoma was -25% (active); in the assay with LOX IMVI melanoma it was 5.17% (active); with SK-MEL-28 melanoma it was -28.3% (active); with EKVX NSCLC it was 1.43% (active); in the assay on SN12C renal it was 31.1%; in the assay with UO-31 renal, -32.6% (active). The growth with TK-10 renal was -12.1% (active); in the assay on ACHN renal, 2.3% (active); with CAKI-1 renal, -32.5% (active); in the assay on A498 renal it was 63.6%; in the assay with MOLT-4 leukemia it was -1.95% (active).
Consider `O=C(/C=C/c1cccc(O)c1)c1cccc(-n2cc(-c3ccc(Cl)cc3)[nH]c2=O)c1`, for which the growth with HCT-15 colon is -22.9% (active); with HT29 colon it was -10.1% (active); in the assay on SNB-75 CNS it was 0.636% (active); in the assay with SNB-19 CNS it was -10.6% (active); with U251 CNS, -87.9% (active); in the assay with SK-MEL-5 melanoma it was -0.458% (active). Besides, the growth was 5.09% (active) with UACC-62 melanoma; -92.1% (active) with LOX IMVI melanoma; -86.4% (active) in the assay on SK-MEL-28 melanoma; -45.5% (active) in the assay on SK-MEL-2 melanoma; 1.79% (active) in the assay on EKVX NSCLC; -47% (active) with SN12C renal. In addition, the growth is 0.394% (active) in the assay on TK-10 renal; -80.6% (active) in the assay with ACHN renal; -53.9% (active) in the assay with CAKI-1 renal; 61.7% in the assay with A498 renal; -4.75% (active) in the assay with CCRF-CEM leukemia; -29% (active) in the assay with MOLT-4 leukemia.
As to `COc1cc2ncnc(-n3ncc4cc(NC(=O)Nc5ccccc5)ccc43)c2cc1OC`, the growth in the assay with HCT-15 colon was 21%; in the assay on HT29 colon, 29.1%; in the assay with SNB-75 CNS, -12.4% (active); with SNB-19 CNS, 44.7%; with PC-3 prostate it was -18.4% (active); in the assay on SK-MEL-5 melanoma, 40.2%. Besides, the growth is 23.9% in the assay on UACC-62 melanoma; 1.66% (active) in the assay with LOX IMVI melanoma; -15.1% (active) in the assay with SK-MEL-28 melanoma; -4.23% (active) in the assay with SK-MEL-2 melanoma; -1.75% (active) in the assay with EKVX NSCLC; 3.79% (active) in the assay with SN12C renal. Besides, the growth is -44.4% (active) in the assay on UO-31 renal; -41.1% (active) in the assay on TK-10 renal; 17.1% with ACHN renal; 16.1% with CAKI-1 renal; -33.4% (active) in the assay on A498 renal; 22.9% in the assay on CCRF-CEM leukemia. The growth in the assay with MOLT-4 leukemia is 3.89% (active).
`COc1cc(OC)cc(-c2ccc(-c3ccc(C(=N)N)cc3)s2)c1`: the growth is -79.6% (active) in the assay on HCT-15 colon; -68.8% (active) in the assay with HT29 colon; -94.9% (active) in the assay with SNB-75 CNS; -71.8% (active) in the assay with SNB-19 CNS; -94.7% (active) with PC-3 prostate; -100% (active) in the assay with SK-MEL-5 melanoma. The growth in the assay with UACC-62 melanoma is -85.1% (active); in the assay on LOX IMVI melanoma it was -86.3% (active); in the assay on SK-MEL-28 melanoma, -87.7% (active); in the assay with SK-MEL-2 melanoma, -58.3% (active); with EKVX NSCLC, -83.6% (active); in the assay with SN12C renal, -76.9% (active). Further, the growth is -78% (active) in the assay on UO-31 renal; -83.7% (active) with TK-10 renal; -90% (active) in the assay on ACHN renal; -93.7% (active) in the assay with CAKI-1 renal; -92% (active) in the assay with A498 renal; -48.8% (active) with MOLT-4 leukemia.
With `COc1ccc(Cn2cc3c(c2-c2ccc(OC)cc2)CCc2cnoc2-3)cc1`, the growth is 14.2% in the assay with HCT-15 colon; 7.18% (active) in the assay with HT29 colon; 11.4% with SNB-75 CNS; 45.5% in the assay with SNB-19 CNS; 24.8% in the assay with PC-3 prostate; 10.6% with SK-MEL-5 melanoma. In addition, the growth is 44% in the assay on UACC-62 melanoma; 32.2% in the assay on LOX IMVI melanoma; 51.2% with SK-MEL-28 melanoma; 31% in the assay with SK-MEL-2 melanoma; 49.4% in the assay on EKVX NSCLC; 26.5% with SN12C renal. The growth with UO-31 renal was 25.7%; in the assay with TK-10 renal, 69.1%; in the assay with ACHN renal, 30.7%; in the assay on CAKI-1 renal it was 14.8%; in the assay on A498 renal it was 3.78% (active); with CCRF-CEM leukemia it was 9.28% (active). For the same compound, the growth in the assay with MOLT-4 leukemia is 23.7%.
Take `N=C(N)c1ccc(-c2ccc(-c3ccc(F)cc3)s2)cc1`: the growth in the assay on HCT-15 colon is -92.8% (active); in the assay with HT29 colon, -64.1% (active); in the assay with SNB-75 CNS, -99.2% (active); in the assay on SNB-19 CNS, -86.5% (active); with PC-3 prostate, -94% (active); with SK-MEL-5 melanoma, -99% (active). In addition, the growth is -91.8% (active) in the assay on UACC-62 melanoma; -95.1% (active) with LOX IMVI melanoma; -85.9% (active) in the assay with SK-MEL-28 melanoma; -62.1% (active) in the assay with SK-MEL-2 melanoma; -91.4% (active) in the assay on EKVX NSCLC; -71.2% (active) in the assay with SN12C renal. For the same compound, the growth is -88.4% (active) with UO-31 renal; -79.9% (active) with TK-10 renal; -91.8% (active) in the assay with ACHN renal; -95.1% (active) in the assay with CAKI-1 renal; -87.8% (active) in the assay on A498 renal; -62% (active) with CCRF-CEM leukemia. Moreover, in the assay on MOLT-4 leukemia, the growth is -58.8% (active).
On to `CC(=O)Nc1ccc(CC#N)cc1Br`, for which the growth is 105% in the assay with HCT-15 colon; 104% in the assay on HT29 colon; 91% with SNB-75 CNS; 103% in the assay on SNB-19 CNS; 95.6% in the assay on PC-3 prostate; 97.8% in the assay with SK-MEL-5 melanoma. In addition, the growth in the assay on UACC-62 melanoma was 99.6%; with LOX IMVI melanoma, 106%; in the assay with SK-MEL-28 melanoma, 114%; in the assay with SK-MEL-2 melanoma, 106%; in the assay on EKVX NSCLC it was 112%; with SN12C renal, 107%. Also, the growth in the assay with UO-31 renal was 95%; in the assay on TK-10 renal, 96.4%; in the assay with ACHN renal, 109%; in the assay on CAKI-1 renal it was 96.5%; in the assay with A498 renal, 79.9%; with CCRF-CEM leukemia it was 107%. In addition, in the assay on MOLT-4 leukemia, the growth was 118%.

Values taken from PubChem BioAssay (NCI).
